Source: PubChem BioAssay AID1241 (SRMLSC, 2008)
Among all 1,200 compounds or so, about 840 (70%) were called active. How the calls were made is not given here. The set was probably picked from earlier hits. These entries were drawn from the full list. Entries with a potency or affinity are not part of this list.

Test: compounds inducing NF-kB luciferase expression – cell-based, SH-SY5Y, dose response (AID 1241)
Settings: SH-SY5Y NF-kB promoter luciferase reporter; series mostly up to 30 µM; fold induction over control: at the top concentration

Fold induction over control, inactive:
CNc1oc(/C=C/c2ccccc2)nc1C#N 8.72
C(=C\c1nc(-c2ccccc2)no1)/c1ccccc1 14.1
CCc1ccc(-c2nn(-c3ccccc3)cc2CSC(=N)N)cc1 5.16 [at 7.5 µM]
O=C(Nc1ccc2c(c1)OCCO2)c1cccs1 9.77
Cc1ccccc1-c1noc(-c2ccccc2F)n1 12.3
Cc1cccc(-c2noc(-c3ccc(Cl)cc3[N+](=O)[O-])n2)c1 13.6
CCOC(=O)c1sc(-c2ccc(OC)cc2)cc1N 15.4
COc1ccc(-c2cc(=O)c3cc(C)ccc3[nH]2)cc1 7.13
Nc1nc(-c2ccc3c(c2)CCCC3)cs1 13.8
N#CC(=C1CCCC1)c1nc(-c2ccccc2)cs1 9.56
O=c1oc2cc(Br)ccc2n1CSC1=NCCS1 9.98
CCCCOC(=O)Nc1ccc2c(C)cc(=O)oc2c1 9.2
O=C(Nc1ccc(Cl)cc1)c1ccc(Br)cc1F 12.2
Cc1ccc(C(=O)Nc2ccc3c(c2)nc2n3CCSC2)cc1 10.4
CN1C(=O)/C(=C\C=C2/CCCN2C)N(C)C1=S 2.4
Nc1nonc1-c1noc(COc2ccccc2Cl)n1 15.9
COc1ccc(C(=O)NNC(=S)Nc2ccccc2)cc1 10.9
Cc1cccc(Nc2nc3c(s2)CCCC3)c1 11.4
Oc1ccccc1CNc1ccc(Br)cn1 6.26
COc1ccccc1CNc1ccc(CNc2ncn[nH]2)cc1 1.24
O=C(NCCCN1CCOCC1)c1cc(-c2cccs2)on1 8.03
O=C(NCCCn1ccnc1)c1cc(-c2ccccc2)on1 12.3
Cc1csc2nc(CSc3ccc(Cl)cc3)cn12 10.2
O=C(Cc1cn2ccsc2n1)OCc1ccccc1 2.43
CCOc1cccc2cc(-c3csc(NC(=O)CCC(=O)NCCCN4CCC(C)CC4)n3)c(=O)oc12 13.6
Cc1ccc(Nc2ncnc3c2oc2ccccc23)cc1 8.79
Cc1ccc(N2C(=O)C(NC(=O)c3ccccc3)(C(F)(F)F)C3=C2CC(C)(C)CC3=O)cc1 (stereo unspecified) 1
COCCn1nnnc1C(CC(C)C)N1CCN(c2cccc(OC)c2)CC1 (stereo unspecified) 1.05
CC(C)(C)NC(=O)C[n+]1ccc(C(N)=O)cc1 1.06
O=C(NCC1CCCO1)c1cc(-c2ccccc2)on1 (stereo unspecified) 15.9
COc1ccc2c(c1)CCc1c(C(=O)NCC(C)C)noc1-2 10.1
CC(/C=N/NC(=O)c1cccs1)=C\c1ccco1 9.89
Cc1ccc(N=C/C(C(=O)C(F)(F)F)=C(\O)c2ccco2)cc1Cl 9.74
C/C(=N\NC(=O)c1ccoc1C)c1cccnc1 1.54
CC(=O)CSc1ncnc2c1cnn2-c1ccccc1 9.44
O=[N+]([O-])c1ccc(F)cc1OCc1nc(-c2cccs2)no1 7.67
